# DT40 TDP1 CPT: DT40-hTDP1 cell growth loss with CPT; Potency, µM (series often up to 46.2 µM), for the others: at the highest dose activity change, negative = growth inhibition, usual class: inhibitors; AID 686979; actives 12% (n = 420,000); chicken DT40 Tdp1-/-;hTDP1 cells + 20 nM CPT, ATP luminescence, 48 h; also: potency is read from the fitted curve at half-maximal effect; nearly all actives have a fitted effect of over 55% in size
#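 Cell growth measured by CellTiter-Glo luminescence after a minimum 48 h, 37 C compound exposure with 20 nM CPT in Tdp1-knockout DT40 cells stably expressing hTDP1, seeded 400/well; qHTS titration format.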
# TDP1 inh: inhibitors of human tyrosyl-DNA phosphodiesterase TDP1. Q9NUW8. recombinant TDP1, AlphaScreen DNA substrate cleavage. Potency, µM (doses to about 130 µM), for the others: at the highest dose activity change, negative = inhibition, usual class: inhibitors. actives 0.28% (n = 350,000); also: potency is read from the fitted curve at half-maximal effect; nearly all actives have a fitted effect of over 40% in size
# Target sequence (Q9NUW8 whole entry, looked up): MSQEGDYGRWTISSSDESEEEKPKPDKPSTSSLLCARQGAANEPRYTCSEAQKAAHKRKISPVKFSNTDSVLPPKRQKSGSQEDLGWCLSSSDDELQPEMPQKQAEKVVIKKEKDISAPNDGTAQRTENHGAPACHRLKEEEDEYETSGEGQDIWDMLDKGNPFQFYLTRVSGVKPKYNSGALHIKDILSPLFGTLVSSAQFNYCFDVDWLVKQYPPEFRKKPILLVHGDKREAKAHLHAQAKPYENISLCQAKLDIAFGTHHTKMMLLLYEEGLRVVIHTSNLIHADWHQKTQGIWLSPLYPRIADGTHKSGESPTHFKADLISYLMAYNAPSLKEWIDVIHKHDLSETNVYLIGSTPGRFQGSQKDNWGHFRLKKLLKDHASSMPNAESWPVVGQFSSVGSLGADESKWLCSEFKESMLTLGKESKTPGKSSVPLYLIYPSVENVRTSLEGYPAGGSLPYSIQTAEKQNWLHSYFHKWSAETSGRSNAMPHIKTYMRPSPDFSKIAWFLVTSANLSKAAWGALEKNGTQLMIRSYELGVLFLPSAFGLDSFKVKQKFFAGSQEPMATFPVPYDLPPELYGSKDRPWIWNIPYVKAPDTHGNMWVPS
#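 Steps: enzyme plus compound, 15 min RT; add biotin/phosphotyrosine-FITC oligonucleotide (15 nM final), react 5 min; add donor/acceptor beads (10 ug/ml final), 10 min; read AlphaScreen. Tdp1 at 1 nM final.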
# CtBP-E1A inh: inhibitors of CtBP/E1A interaction | actives 0.49% (n = 340,000) | activity change, % (test concentration not listed) | AlphaScreen GST-E1A/His-CtBP binding, 1536-well; stronger effect = lower value; in the data active = activity change below about -65%; inconclusive = mostly about -30% to -63%
#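 Homogeneous bead-based format: GST-tagged E1A captured on glutathione donor beads, His-tagged CtBP on nickel acceptor beads; compounds precede bead addition by 2 h at 37 °C.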
# Six1-Eya2 blk: inhibitors of human Six1/Eya2 interaction; Q15475+O00167; AlphaScreen GST-Six1/His-Eya2 binding, biochemical; stronger effect = lower value; activity change, % (no concentration beside the values); actives 0.56% (n = 360,000); AID 651725; in the data active = activity change below about -65%; inconclusive = mostly about -30% to -63%
#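 AlphaScreen luminescence read after one hour at 37 °C in darkness. Pin-transferred compounds met GST-Six1 and His-Eya2 protein (5X stock 250 nM/500 nM) plus glutathione donor and Ni-chelate acceptor beads (5X, 50 ug/mL).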
# TDP1 cell noCPT: qHTS for Inhibitors of human tyrosyl-DNA phosphodiesterase 1 (TDP1): qHTS in cells in absence of CPT | actives 15% (n = 420,000) | Potency, µM (titrated, usually from 46.2 µM), without a hit: at the highest dose activity change, negative = growth inhibition, actives largely listed as inhibitors | DT40 Tdp1-/- hTDP1 cells, no CPT, ATP luminescence, 48 h; also: potency is read from the fitted curve at half-maximal effect; nearly all actives have a fitted effect of over 55% in size
#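 Camptothecin absent (DMSO only). Human TDP1-complemented DT40 knockout cells, 400 cells/well, 37 °C for minimum 48 hr; ATP measured via CellTiter-Glo, 30 min dark incubation, luminescence.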
# IL-1B inflam inh: inflammasome signaling inhibition, IL-1 beta readout; THP-1 LPS/ATP IL-1B secretion, AlphaLISA, 16 h; stronger effect = lower value; activity change, % at 57.5 µM; actives 4.7% (n = 360,000); AID 743279; in the data active = activity change below about -50%; inconclusive = mostly about -30% to -49%
#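 THP-1 cells pretreated 1 hr with compounds (up to 57.5 uM final), then stimulated with LPS (250 ng/mL final) plus ATP (1.25 mM final); secreted IL-1B measured by AlphaLISA after 16 hr, decreased signal indicating inhibition.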
# Active calls of the source: *; ? = inconclusive; / = no result shown; ! = not active in a repeat. In the library only some 18% were active in any assay of this set; here they are far more common. Unless noted, calls follow the shape of the dose curve; as a rule, active = well fitted curve in the direction sought with a large enough effect; inconclusive = small, poorly fitted or top-dose-only effect, or another doubt; inactive = no such curve, though single readings can be large; an effect the other way counts as inactive or inconclusive. % is scaled to controls: 0 for no effect and ±100 for the full control effect.
SMILES,DT40 TDP1 CPT,TDP1 inh,CtBP-E1A inh,Six1-Eya2 blk,TDP1 cell noCPT,IL-1B inflam inh
CCOc1ccc(-c2ccc(SC)nn2)cc1,-30%,4%,1,-3,8.2µM*,?
CCN1CCN(S(=O)(=O)c2ccc(Cl)c(C(=O)Nc3ccccc3N3CCOCC3)c2)CC1,?,/,-21,6,-15%,-8
CCCCCCCCCc1conc1C(=O)/C=C/c1oc2c(c1C)CCC(C)C2 (configuration not stated),21µM*,/,1,-2,15µM*,-13
O=C(O)Cc1c(Cl)ccc(Cl)c1Cl,/,9%,/,/,/,/
Cc1cccc(NC(=O)COC(=O)c2cccc3c2C(=O)c2ccccc2C3=O)c1C,?,6%,-6,-65*,16µM*,-19
COc1ccc(/C=C/C(=O)OCC(=O)c2ccc3c(c2)NC(=O)CO3)c(OC)c1,-8%,-4%,11,13,4%,-52*
O=C(Nc1ccccc1NC(=O)C1CCCO1)c1ccco1 (configuration not stated),19%,0%,0,10,0%,-8
Nc1nnc(SCC(=O)NCCNC(=O)CSc2nnc(N)s2)s1,10%,1%,-4,9,0%,5
Cc1ccc(C(C(=O)NC2CCCC2)N(C(=O)Cc2cccs2)c2ccc3c(c2)OCCO3)cc1 (configuration not stated),?,6%,-12,-7,?,-58*
COc1ccc(NC(=O)Cn2c(=O)oc3cc(Cl)ccc32)c(OC)c1,?,-2%,/,-4,6.5µM*,10
COc1cccc(CNS(=O)(=O)c2cc3c4c(c2)CCN4C(=O)CC3)c1,-10%,/,-23,7,-1%,-13
O=C(NCc1ccco1)C(=O)NCC1OCCN1S(=O)(=O)c1ccc(Br)cc1 (configuration not stated),1%,0%,4,5,-3%,28
S=C1N(c2ccccc2)CN(C2CCCCC2)CN1c1ccccc1,?,6%,/,11,?,-12

# Screens (PubChem)
